Test results: the supplement of paper PMC10849652
Targets with a hit are over-represented here; the source holds about 7,900 in all. About 0.6% of all pairs of compound and target were hits. A number with no mark means an inactive call.

Key:
Assay in all cases: log2 fold change, soluble protein after heating vs DMSO (PISA); higher = thermal stabilisation; K562 cells, 10 uM, 30 min; active = over 0.2 and 3.5 SD of the protein, either way, in both replicates (recomputed)
[1] = compound: CS(=O)(=O)c1ccc(-c2cnc(N)c(C(=O)Nc3ccccc3)n2)cc1
Summary of the method: (§1)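 Soluble protein was quantified by TMTpro 16plex LC-MS/MS after channel sums were equalised. It was obtained as the supernatant after 21,000xg for 90 min from pooled aliquots of K562 cells (2×10^6 cells/mL, 10 μM compound, 30 min) heated for 3 min across 48°C-58°C and extracted in PBS with 0.5% NP-40 at 4°C. Thermal stability values are relative to control samples and come from duplicates. They are given as log2 fold changes.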

[2] = compound: C[C@@H](Oc1cc(-c2cnn(C3CCNCC3)c2)cnc1N)c1c(Cl)ccc(F)c1Cl [crizotinib]
Summary of the method: as §1

[3] = compound: C[C@@H]1COCCN1C2=NC(=NC(=C2)C3(CC3)S(=O)(=O)C)C4=C5C=CNC5=CC=C4
Summary of the method: as §1

[4] = compound: C[C@H](C1=CC=C(C=C1)C(=O)NC2=C3C=CNC3=NC=C2)N
Summary of the method: as §1

[5] = compound: C[C@H](Nc1ncnc2nc[nH]c12)c1cc2cccc(Cl)c2c(=O)n1-c1ccccc1 [duvelisib]
Summary of the method: as §1

[6] = compound: Cc1cc(Nc2cc(CN3CCOCC3)c3nc(C)c(Cc4ccc(Cl)cc4F)n3n2)n[nH]1 [gandotinib]
Summary of the method: as §1

[7] = compound: Cc1cc(Nc2cc(N3CCN(C)CC3)nc(Sc3ccc(NC(=O)C4CC4)cc3)n2)n[nH]1 [tozasertib]
Summary of the method: as §1

[8] = compound: Cc1cc(SCc2sc(-c3ccc(C(F)(F)F)cc3)nc2C)ccc1OCC(=O)O
Summary of the method: as §1

[9] = compound: Cc1ccc(-n2nc(C(C)(C)C)cc2NC(=O)Nc2ccc(OCCN3CCOCC3)c3ccccc23)cc1 [doramapimod]
Summary of the method: as §1

[10] = compound: Cc1ccc(C(=O)N(CCCN)[C@@H](c2nc3cc(Cl)ccc3c(=O)n2Cc2ccccc2)C(C)C)cc1 [ispinesib]
Summary of the method: as §1

UniProt Q9GZY8, sequence (Q9GZY8 whole entry, looked up): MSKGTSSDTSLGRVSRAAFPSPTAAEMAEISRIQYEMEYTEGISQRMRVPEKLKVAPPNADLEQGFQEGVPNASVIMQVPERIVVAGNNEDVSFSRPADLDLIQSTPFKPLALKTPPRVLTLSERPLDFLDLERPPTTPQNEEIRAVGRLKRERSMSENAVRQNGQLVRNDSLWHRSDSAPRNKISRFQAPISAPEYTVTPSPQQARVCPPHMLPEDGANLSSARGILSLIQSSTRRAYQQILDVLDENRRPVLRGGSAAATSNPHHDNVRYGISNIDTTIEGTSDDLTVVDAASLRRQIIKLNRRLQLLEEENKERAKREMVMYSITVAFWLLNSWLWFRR
UniProt Q9H1B7, sequence (Q9H1B7 whole entry, looked up): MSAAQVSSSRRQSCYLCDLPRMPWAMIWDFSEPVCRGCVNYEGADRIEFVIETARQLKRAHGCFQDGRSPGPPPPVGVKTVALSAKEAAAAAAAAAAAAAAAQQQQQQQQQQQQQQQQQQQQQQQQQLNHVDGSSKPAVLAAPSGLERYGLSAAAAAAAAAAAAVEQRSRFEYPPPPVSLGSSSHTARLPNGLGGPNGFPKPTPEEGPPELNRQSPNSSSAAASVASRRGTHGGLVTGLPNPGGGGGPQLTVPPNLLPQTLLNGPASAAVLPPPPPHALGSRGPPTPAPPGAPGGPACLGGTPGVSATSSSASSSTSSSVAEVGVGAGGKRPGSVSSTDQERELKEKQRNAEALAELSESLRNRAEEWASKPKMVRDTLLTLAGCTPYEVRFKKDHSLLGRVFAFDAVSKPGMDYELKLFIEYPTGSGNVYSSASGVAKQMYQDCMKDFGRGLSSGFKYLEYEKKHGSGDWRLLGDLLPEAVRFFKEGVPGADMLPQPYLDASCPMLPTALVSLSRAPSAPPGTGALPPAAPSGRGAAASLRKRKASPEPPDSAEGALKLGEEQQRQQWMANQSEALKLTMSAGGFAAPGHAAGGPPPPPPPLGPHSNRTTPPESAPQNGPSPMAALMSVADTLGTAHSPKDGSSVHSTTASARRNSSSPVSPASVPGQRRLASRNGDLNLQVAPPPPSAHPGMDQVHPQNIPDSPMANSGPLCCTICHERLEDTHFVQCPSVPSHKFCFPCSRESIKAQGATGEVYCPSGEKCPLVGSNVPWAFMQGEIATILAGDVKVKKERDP
UniProt Q71RC2, sequence (Q71RC2 whole entry, looked up): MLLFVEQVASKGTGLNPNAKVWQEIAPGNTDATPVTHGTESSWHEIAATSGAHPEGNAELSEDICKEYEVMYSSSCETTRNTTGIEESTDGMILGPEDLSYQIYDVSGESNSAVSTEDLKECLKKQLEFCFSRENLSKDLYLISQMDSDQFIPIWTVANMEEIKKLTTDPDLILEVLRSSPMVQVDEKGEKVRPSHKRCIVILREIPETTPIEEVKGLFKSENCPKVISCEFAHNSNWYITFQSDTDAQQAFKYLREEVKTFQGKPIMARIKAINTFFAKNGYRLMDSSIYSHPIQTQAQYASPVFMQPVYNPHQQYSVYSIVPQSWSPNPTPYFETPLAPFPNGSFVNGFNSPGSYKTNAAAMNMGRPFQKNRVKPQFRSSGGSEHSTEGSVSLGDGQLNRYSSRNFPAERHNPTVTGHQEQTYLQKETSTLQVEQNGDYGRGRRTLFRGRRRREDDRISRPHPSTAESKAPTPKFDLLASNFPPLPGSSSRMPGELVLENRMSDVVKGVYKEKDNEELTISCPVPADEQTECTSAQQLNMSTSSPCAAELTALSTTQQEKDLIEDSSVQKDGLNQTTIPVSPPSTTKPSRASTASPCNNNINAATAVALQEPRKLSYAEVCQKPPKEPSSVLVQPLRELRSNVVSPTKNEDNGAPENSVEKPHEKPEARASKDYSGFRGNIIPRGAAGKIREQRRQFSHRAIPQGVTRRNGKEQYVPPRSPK
UniProt Q96A72, sequence (Q96A72 whole entry, looked up): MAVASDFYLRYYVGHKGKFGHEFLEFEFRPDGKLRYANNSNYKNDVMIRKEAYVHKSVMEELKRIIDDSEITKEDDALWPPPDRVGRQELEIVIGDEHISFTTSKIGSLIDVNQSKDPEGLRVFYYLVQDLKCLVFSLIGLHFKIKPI
UniProt P43362, sequence (P43362 whole entry, looked up): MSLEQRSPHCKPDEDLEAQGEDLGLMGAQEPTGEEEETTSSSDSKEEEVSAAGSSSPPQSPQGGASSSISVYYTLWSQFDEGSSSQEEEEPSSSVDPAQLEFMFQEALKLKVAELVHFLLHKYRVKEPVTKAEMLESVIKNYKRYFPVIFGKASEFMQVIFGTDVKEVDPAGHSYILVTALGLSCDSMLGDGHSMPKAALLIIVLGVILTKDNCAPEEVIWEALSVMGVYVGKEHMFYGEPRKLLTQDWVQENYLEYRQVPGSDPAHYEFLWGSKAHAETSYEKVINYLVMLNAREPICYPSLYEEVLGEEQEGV
UniProt O94822, sequence (O94822 whole entry, looked up): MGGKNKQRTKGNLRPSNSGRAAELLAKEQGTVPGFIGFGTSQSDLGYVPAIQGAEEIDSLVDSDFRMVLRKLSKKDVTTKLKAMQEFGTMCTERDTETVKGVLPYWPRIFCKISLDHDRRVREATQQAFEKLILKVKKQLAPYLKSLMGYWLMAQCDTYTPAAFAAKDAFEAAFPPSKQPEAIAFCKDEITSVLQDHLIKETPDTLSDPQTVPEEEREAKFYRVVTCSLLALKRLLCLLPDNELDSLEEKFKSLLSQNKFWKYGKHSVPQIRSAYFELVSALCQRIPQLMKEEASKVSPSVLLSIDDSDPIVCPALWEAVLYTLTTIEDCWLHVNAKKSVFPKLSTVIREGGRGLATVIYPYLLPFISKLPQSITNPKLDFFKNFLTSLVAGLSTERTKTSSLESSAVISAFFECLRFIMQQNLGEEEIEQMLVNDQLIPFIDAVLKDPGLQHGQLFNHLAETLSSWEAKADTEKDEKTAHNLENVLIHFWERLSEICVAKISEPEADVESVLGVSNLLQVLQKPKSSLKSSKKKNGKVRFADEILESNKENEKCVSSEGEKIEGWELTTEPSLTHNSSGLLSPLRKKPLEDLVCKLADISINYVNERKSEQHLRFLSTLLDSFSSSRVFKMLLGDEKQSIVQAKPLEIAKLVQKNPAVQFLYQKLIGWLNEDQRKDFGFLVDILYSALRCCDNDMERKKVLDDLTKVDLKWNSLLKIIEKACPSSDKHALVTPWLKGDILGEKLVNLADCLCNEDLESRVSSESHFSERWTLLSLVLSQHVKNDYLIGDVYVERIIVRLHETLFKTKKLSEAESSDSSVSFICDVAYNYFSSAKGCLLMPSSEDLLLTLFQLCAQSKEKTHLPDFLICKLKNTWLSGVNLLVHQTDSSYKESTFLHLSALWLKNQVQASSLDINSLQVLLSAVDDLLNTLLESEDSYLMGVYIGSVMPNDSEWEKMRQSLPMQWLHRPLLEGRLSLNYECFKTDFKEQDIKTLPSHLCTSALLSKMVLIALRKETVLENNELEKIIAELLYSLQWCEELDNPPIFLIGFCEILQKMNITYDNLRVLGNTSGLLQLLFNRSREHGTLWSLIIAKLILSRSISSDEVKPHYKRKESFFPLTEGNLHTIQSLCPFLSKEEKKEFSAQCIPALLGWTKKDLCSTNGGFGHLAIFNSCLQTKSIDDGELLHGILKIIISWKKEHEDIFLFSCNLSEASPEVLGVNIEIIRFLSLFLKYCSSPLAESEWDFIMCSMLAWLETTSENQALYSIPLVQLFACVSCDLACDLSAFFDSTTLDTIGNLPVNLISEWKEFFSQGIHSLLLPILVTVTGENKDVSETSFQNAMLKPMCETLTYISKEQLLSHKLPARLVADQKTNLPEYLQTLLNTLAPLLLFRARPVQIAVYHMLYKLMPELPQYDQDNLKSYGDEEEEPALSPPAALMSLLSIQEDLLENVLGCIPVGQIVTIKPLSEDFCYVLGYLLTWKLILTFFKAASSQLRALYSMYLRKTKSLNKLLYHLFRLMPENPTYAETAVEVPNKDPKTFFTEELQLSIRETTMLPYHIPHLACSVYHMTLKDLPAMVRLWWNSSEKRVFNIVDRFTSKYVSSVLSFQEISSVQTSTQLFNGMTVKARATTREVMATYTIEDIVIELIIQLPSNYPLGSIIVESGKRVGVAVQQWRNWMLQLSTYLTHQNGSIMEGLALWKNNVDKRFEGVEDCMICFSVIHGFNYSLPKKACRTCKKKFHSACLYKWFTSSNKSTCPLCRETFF
UniProt O95372, sequence (O95372 whole entry, looked up): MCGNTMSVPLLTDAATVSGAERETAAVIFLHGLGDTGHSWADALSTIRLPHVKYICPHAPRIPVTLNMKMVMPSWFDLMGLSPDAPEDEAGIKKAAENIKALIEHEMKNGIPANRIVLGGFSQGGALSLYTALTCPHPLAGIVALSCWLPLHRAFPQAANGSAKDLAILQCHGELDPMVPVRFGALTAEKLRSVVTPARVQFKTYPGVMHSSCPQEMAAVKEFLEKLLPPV
UniProt Q9H0C8, sequence (Q9H0C8 whole entry, looked up): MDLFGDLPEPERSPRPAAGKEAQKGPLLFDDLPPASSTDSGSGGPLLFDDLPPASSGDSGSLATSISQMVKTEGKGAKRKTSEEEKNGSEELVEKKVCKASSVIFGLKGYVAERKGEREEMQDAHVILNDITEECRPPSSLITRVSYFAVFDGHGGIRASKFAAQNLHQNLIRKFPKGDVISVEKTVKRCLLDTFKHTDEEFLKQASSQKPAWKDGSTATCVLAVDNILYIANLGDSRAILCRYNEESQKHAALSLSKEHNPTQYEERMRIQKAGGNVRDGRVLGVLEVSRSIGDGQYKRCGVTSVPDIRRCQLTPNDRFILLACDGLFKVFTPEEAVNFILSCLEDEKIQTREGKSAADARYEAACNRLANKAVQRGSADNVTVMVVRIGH
UniProt Q8WWC4, sequence (Q8WWC4 whole entry, looked up): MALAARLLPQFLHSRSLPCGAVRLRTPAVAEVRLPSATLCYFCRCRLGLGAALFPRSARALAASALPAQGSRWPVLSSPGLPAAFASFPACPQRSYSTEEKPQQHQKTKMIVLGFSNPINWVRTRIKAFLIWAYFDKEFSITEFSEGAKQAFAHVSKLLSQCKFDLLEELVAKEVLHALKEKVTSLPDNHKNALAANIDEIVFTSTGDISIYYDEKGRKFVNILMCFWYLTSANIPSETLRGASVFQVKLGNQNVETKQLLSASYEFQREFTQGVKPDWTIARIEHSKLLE

Target | log2 fold change [1] | log2 fold change [2] | log2 fold change [3] | log2 fold change [4] | log2 fold change [5] | log2 fold change [6] | log2 fold change [7] | log2 fold change [8] | log2 fold change [9] | log2 fold change [10]
LMBR1 isoform 3 (UniProt Q8WVP7) | 0.086 | -0.198 | 0.019 | -0.05 | 0.095 | -0.812 (active) | 0.028 | 0.04 | 0.032 | -0.477
LUZP1 (UniProt Q86V48) | 0.183 | -0.259 | -0.265 | 0.191 | -0.009 | 0.058 | 0.196 | 0.206 | 0.017 | -0.138
MIA2 (UniProt Q96PC5) | 0.001 | 0.015 | 0.006 | -0.059 | -0.077 | -0.034 | 0.09 | 0.044 | -0.01 | 0.011
ILKAP (UniProt Q9H0C8) | 0.008 | 0.064 | 0.174 | -0.054 | 0.041 | -0.061 | 0 | 0.085 | -0.055 | 0.05
MFF (UniProt Q9GZY8) | -0.03 | -0.051 | -0.052 | -0.023 | 0.005 | -0.036 | -0.053 | -0.085 | -0.018 | -0.088
LARP4 isoform 4 (UniProt Q71RC2) | -0.027 | -0.098 | -0.308 (active) | 0.177 | -0.075 | 0 | 0.017 | 0.06 | 0.104 | -0.237
MAGEA9 (UniProt P43362) | 0.005 | 0.008 | 0.082 | -0.028 | 0.12 | -0.095 | 0.168 | -0.029 | 0 | -0.001
MDC1 (UniProt Q14676) | -0.053 | -0.109 | 0.041 | 0.107 | -0.057 | 0.423 | -0.154 | -0.031 | 0.178 | -0.217
LRBA, A0A494BZW2 | 0.013 | -0.053 | 0.114 | 0.104 | -0.057 | 0.041 | -0.055 | -0.004 | 0.036 | -0.182
KIAA1324L (UniProt A8MWY0) | 0.081 | -0.125 | 0.06 | 0.062 | -0.027 | 0.076 | -0.036 | -0.057 | 0.051 | -0.124
MAGOHB (UniProt Q96A72) | 0.005 | 0.324 (active) | 0.013 | -0.131 | 0.039 | 0.084 | 0.141 | 0.05 | -0.016 | 0.076
IRF2BPL (UniProt Q9H1B7) | -0.034 | 0.133 | 0.249 | -0.005 | 0.106 | -0.041 | 0.034 | 0.066 | -0.061 | -0.083
MAPKAPK3 (UniProt Q16644) | -0.033 | -0.078 | 0.048 | 0.115 | 0.015 | -0.043 | 0.014 | -0.021 | 0.314 | -0.111
LRPPRC (UniProt P42704) | 0.025 | -0.822 | 0.154 | 0.065 | 0.059 | -0.175 | 0.213 | 0.481 | -0.172 | -0.416
IGF2R (UniProt P11717) | 0.031 | -0.871 (active) | -0.035 | -0.035 | 0.048 | 0.017 | 0.025 | 0.019 | -0.01 | -0.115
LTN1 isoform 3 (UniProt O94822) | -0.049 | -0.136 | -0.077 | 0.128 | -0.05 | -0.234 | 0.012 | 0.11 | 0.021 | -0.229
MFN1 (UniProt Q8IWA4) | 0.031 | -0.026 | 0.027 | -0.063 | 0.037 | 0.025 | -0.063 | 0.039 | 0.02 | -0.207
MCU (UniProt Q8NE86) | -0.013 | -0.159 | 0.015 | 0.001 | 0.061 | -0.172 | -0.012 | 0.054 | -0.013 | -0.1
LRBA (UniProt P50851) | 0.018 | -0.054 | 0.037 | -0.005 | 0.012 | -0.094 | -0.006 | 0.011 | 0.012 | -0.078
MAIP1 (UniProt Q8WWC4) | 0.071 | -0.114 | 0.062 | -0.072 | 0.025 | -0.025 | 0.027 | -0.005 | -0.008 | -0.21
IKZF1 (UniProt Q13422) | -0.065 | -0.048 | 0.008 | -0.069 | 0.111 | -0.038 | -0.078 | 0.039 | -0.016 | -0.186
LYPLA2 (UniProt O95372) | -0.028 | 0.005 | 0.299 | -0.08 | 0.189 | -0.094 | 0.056 | 0.066 | 0.016 | 0.172
MARK3 (UniProt P27448) | -0.042 | -0.394 (active) | -0.039 | 0.063 | -0.013 | -0.194 | -0.187 | 0.089 | 0.073 | -0.173
IGFBP2 (UniProt P18065) | -0.205 | -0.297 | -0.051 | -0.189 | 0.173 | -0.475 | -0.083 | 0.026 | -0.305 | -0.482
KIF13A (UniProt Q9H1H9) | 0.018 | 0.058 | 0.112 | 0.072 | 0.034 | -0.384 (active) | 0.065 | -0.009 | -0.011 | -0.003
MICU2 (UniProt Q8IYU8) | 0.014 | -0.173 | -0.026 | 0.108 | -0.045 | -0.062 | -0.036 | 0.035 | -0.009 | -0.213
MIEN1 (UniProt Q9BRT3) | 0.03 | 0.152 | 0.314 (active) | -0.193 | 0.208 | 0.026 | 0.12 | 0.032 | 0.029 | 0.235
MCUR1 (UniProt Q96AQ8) | 0.041 | 0.082 | 0.1 | 0.044 | 0.06 | -0.021 | 0.043 | -0.017 | -0.002 | 0.255
ME2 (UniProt P23368) | -0.027 | 0.282 (active) | -0.048 | 0.009 | 0.043 | -0.016 | -0.001 | -0.002 | -0.016 | 0.334 (active)
LARP4B (UniProt Q92615) | -0.066 | -0.1 | -0.121 | 0.104 | -0.029 | -0.029 | 0.037 | 0.065 | 0.048 | -0.132
